PostGolgi yeast = growth inhibition of a yeast mutant, post-Golgi transport screen. 98,000 compounds, 0.9% hits. inhibition, % at 10 µM. post-Golgi transport phenotypic cell assay;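 also: yeast cells grown in 1536-well plates; yeast grown about 18 h at 30C before absorbance read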
CYP2C19 inh = human CYP2C19 inhibition. P33261. inhibition, % at 5 µM. 96,000 compounds, 21% hits. CYP2C19 Supersomes, luciferin-H EGE luminescence, 30 min;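 active = CYP2C19 inhibition above a set limit at 5 µM in the primary screen, cut at about 50% in these data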;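 also: plate controls were negative control wells for no effect and 2.5 mM tranylcypromine positive control for full effect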
PostGolgi ctrl = inhibits growth of the yeast control strain; efflux-deficient yeast background strain, growth absorbance A615, 16 h; inhibition, % at 10 µM; 98,000 compounds, 5% hits; AID 738
CYP2C9 act = increases human cytochrome P450 2C9 activity; P11712; recombinant CYP2C9, luciferin-H conversion, luminescence; stronger effect = higher value; factor 1 = untreated enzyme, 0 = blocked; activation factor at 5 µM; 96,000 compounds, 1.4% hits;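 active = activation factor of 2 or more for CYP2C9 at a 5 µM dose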;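 also: 0 = sulfaphenazole-blocked wells and 1 = vehicle-only wells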
Target sequence (P11712 whole entry, looked up): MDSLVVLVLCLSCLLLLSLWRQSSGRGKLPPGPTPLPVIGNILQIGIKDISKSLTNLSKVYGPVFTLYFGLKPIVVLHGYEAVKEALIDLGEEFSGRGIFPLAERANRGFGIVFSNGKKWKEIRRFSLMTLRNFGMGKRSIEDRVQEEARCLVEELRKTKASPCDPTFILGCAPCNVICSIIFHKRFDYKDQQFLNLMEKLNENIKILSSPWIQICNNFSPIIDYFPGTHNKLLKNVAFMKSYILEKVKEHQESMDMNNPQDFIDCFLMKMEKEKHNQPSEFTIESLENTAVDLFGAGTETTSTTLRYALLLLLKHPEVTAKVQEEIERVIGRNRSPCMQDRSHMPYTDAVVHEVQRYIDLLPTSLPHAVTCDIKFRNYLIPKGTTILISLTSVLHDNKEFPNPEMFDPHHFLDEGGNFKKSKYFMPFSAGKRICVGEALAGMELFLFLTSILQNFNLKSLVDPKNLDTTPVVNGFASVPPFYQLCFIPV
CYP2C9 inhib = inhibitors of human CYP2C9; 96,000 compounds, 20% hits; P11712; inhibition, % at 5 µM; CYP2C9 Supersomes, luciferin-H conversion, luminescence;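 active = blocking of liver enzyme CYP2C9 beyond about 50% at 5 µM, limit read from the data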
CYP2C19 act = increases human CYP2C19 enzyme activity | P33261 | recombinant CYP2C19, luciferin-H EGE luminescence; stronger effect = higher value; 0 = fully inhibited enzyme, 1 = untreated enzyme | activation factor at 5 µM | 96,000 tested, under 10 active;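 active = activation factor of at least 2 at 5 µM in the primary screen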;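 also: 0 = wells with 2.5 mM tranylcypromine and 1 = vehicle-only wells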
Numbers without * were called inactive; x = no result shown. An excerpt weighted towards active compounds, which were near 32% of everything screened. Rule as the data show it, unless noted: active = inhibition above about 30%; inactive = the rest.

SMILES	PostGolgi yeast	CYP2C19 inh	PostGolgi ctrl	CYP2C9 act	CYP2C9 inhib	CYP2C19 act
Clc1cccc(-c2cc3nc4c(c(N5CCOCC5)n3n2)CCCC4)c1	-1	70*	88*	0.1	89*	0.3
Cc1nc(=O)c(-c2ccccc2)c(C)n1CCCCCC(=O)O	12	-4	2	1	0	1
O=C(CCCNS(=O)(=O)c1cccc2nsnc12)NCc1ccc(Cl)cc1	2	15	21	1.6	-55	0.8
CCOc1ccc2c(C)nc(NC3=NC(C)(C)C=C(C)N3)nc2c1	6	x	15	x	x	x
N#CC1=C(N)N(c2ccccc2)C2=C(C(=O)CCC2)C1c1cccs1 (stereo not drawn)	-8	24	7	0.5	46	0.8
O=c1c2ccccc2c(-c2ccccc2)nn1-c1cc(Cl)ccc1[N+](=O)[O-]	-5	61*	28	0.7	29	0.4
CCOc1ccc(C(=O)NCCn2cc(SCC(=O)Nc3cc(C)on3)c3ccccc32)cc1	-7	28	1	0.4	57*	0.7
COc1ccc(-c2nnn(CC(=O)N(CC(=O)NC3CCCC3)c3cccc(C)c3)n2)cc1OC	5	36	2	0.6	42	0.6
O=C(CN1CCN(Cc2ccc3c(c2)OCO3)CC1)c1c[nH]c2ccccc12	-1	3	4	0.8	18	1
COCCNS(=O)(=O)c1ccc(C2CNC(=O)C2)cc1 (stereo not drawn)	-5	-13	-2	1.1	-8	1.1
CCOc1ccc(-c2n[nH]c(C)c2Oc2ccc(OC)cc2)c(O)c1	12	100*	33*	0	99*	0
CCN(C(=O)c1coc(=O)c(Br)c1)c1ccc2c(c1)OCO2	-2	59*	2	0.4	62*	0.4
CCOC(=O)CSc1nc2sc(C(=O)O)c(C)c2c(=O)[nH]1	11	6	-4	1.2	-22	0.9
O=C1CC(c2cccc(Cl)c2)CC(O)=C1C=NCCCO (stereo not drawn)	-3	11	11	2.7*	-170	0.9
Cc1cc(N2CCN(c3ccccc3)CC2)n2nnnc2n1	6	2	6	0.8	16	1
Cc1sc(NC(=O)CN2CCOCC2)nc1-c1ccc2c(c1)CCN2S(=O)(=O)c1ccccc1	2	7	3	0.9	14	0.9
CC(=O)c1ccc(N2CCC(c3cc(-c4ccc(Cl)cc4Cl)n[nH]3)CC2)c([N+](=O)[O-])c1	15	51*	4	0.4	59*	0.5
CCCCn1c(SCC2CCCO2)nc2cc(S(N)(=O)=O)ccc21 (stereo not drawn)	-16	16	13	0.6	37	0.8
CSc1cc(-c2ccc(Cl)cc2)c(C(=O)NN)s1	18	70*	2	0.3	65*	0.3
Cc1c(Cl)c([N+](=O)[O-])nn1CC(=O)NC(C)C1CC2CCC1C2 (stereo not drawn)	9	59*	6	0.8	24	0.4
CCCCNC(=O)CCn1nc(-c2ccccc2)ccc1=O	-8	-6	-7	1.1	-7	1.1
COc1ccc(NS(=O)(=O)c2cccc(C(=O)O)c2)cc1	-6	19	1	1.2	-20	0.8
O=C1C2C3C=CC(C3)C2C(=O)N1CCN1CCN(S(=O)(=O)c2ccc3ccccc3c2)CC1 (stereo not drawn)	-12	34	-3	1.7	-70	0.7
N#CC1=C(N)N(c2ccccc2Sc2ccccc2)C(=O)C1	-7	16	35*	0.9	10	0.8
O=C(NCc1ccco1)c1cc(C(=O)C2CCCCC2)c[nH]1	8	-3	2	1	4	1
SMILES	PostGolgi yeast	CYP2C19 inh	PostGolgi ctrl	CYP2C9 act	CYP2C9 inhib	CYP2C19 act
CCSc1nnc(NC(=O)Cc2ccc(OC)cc2)s1	1	25	15	0.6	35	0.8
CC(C)C(=O)NC(NCC1CCCO1)C(Cl)(Cl)Cl (stereo not drawn)	-4	32	3	0.9	13	0.7
COc1ccc(C(=O)N2CCSC2=S)cc1OC	1	3	4	2.1*	-112	1
COc1cccc(-c2csc(N3CCN(CC(=O)Nc4ccc5c(c4)OCO5)CC3)n2)c1	10	-3	7	0.9	9	1
COc1ccc(NC(=S)Nc2ncccc2C)c(OC)c1	5	76*	3	0.9	14	0.2
C/C(CCC12CC3CC(CC(C3)C1)C2)=N\NC(N)=S	86*	-15	45*	0.9	8	1.2
CN1CCN(Cc2cc(=O)oc3cc4c(cc23)CCC4)CC1	4	63*	5	0.4	64*	0.4
COC(=O)CSc1nc(N)c(C#N)c(C(C)C)c1C#N	-2	59*	4	0.5	48	0.4
COc1ccc(S(=O)(=O)N(C)CC(=O)Nc2ccc3c(c2)OCO3)cc1	-7	61*	-2	0.5	54*	0.4
CCC(C)NC(=O)CSc1nc2ccccc2c(=O)n1CCCC(=O)NCC1CCCO1 (stereo not drawn)	-2	8	7	0.6	43	0.9
CCc1nnc(NC(=O)C(NS(=O)(=O)c2ccc3c(c2)OCCO3)C(C)C)s1 (stereo not drawn)	0	95*	-2	0.1	90*	0.1
O=C1CCCC2=C1C(c1ccccc1)C1=C(CCCC1=O)O2	x	5	x	1	3	0.9
CCC(C)C(NC(C)=O)C(=O)NC(=O)NC(c1ccccc1)c1ccccc1 (stereo not drawn)	2	78*	4	0.2	80*	0.2
CC1=C(C(N)=O)C(c2ccccc2)n2nc(-c3cccc(C)c3)nc2N1 (stereo not drawn)	5	50*	-3	1	-4	0.5
COc1ccccc1OCC(=O)Nc1sc2c(c1C(=O)NCC1CCCO1)CCC2 (stereo not drawn)	-8	52*	21	0	96*	0.5
COc1ccc(N2CCN(S(=O)(=O)c3cccc4cccnc34)CC2)cc1	-7	82*	11	2.6*	-155	0.2
CCOC(=O)c1c(NC(=O)c2ccco2)sc2c1CCCC2	3	14	8	0.4	56*	0.9
O=C1c2ccccc2C(Nc2ccc(S(=O)(=O)N3CCCCCC3)cc2)N1Cc1ccco1 (stereo not drawn)	0	36	21	0	97*	0.6
CCN(Cc1ccccc1)C(c1ccc(C)cc1)c1nnnn1C(C)(C)CC (stereo not drawn)	7	39	9	0.6	37	0.6
COC(=O)C1=C(C)NC2=C(C(=O)CCC2)C1c1cccs1 (stereo not drawn)	-2	79*	1	0.2	76*	0.2
Cn1c(SCC(=O)O)nnc1C1CCCCC1	-5	-14	-3	1.1	-10	1.1
COc1cc(C2C(C#N)=C(N)N(c3cccnc3)C3=C2C(=O)CC(C)(C)C3)ccc1O (stereo not drawn)	17	-9	-11	0.9	9	1.1
CCOC(=O)C1=C(N)N2C(=O)C(C)SC2=C(C(=O)OC)C1c1ccccc1OC (stereo not drawn)	110*	14	75*	0.7	26	0.9
O=C(CC1SC(=O)N(Cc2cccc3ccccc23)C1=O)Nc1nccs1 (stereo not drawn)	-24	9	33*	1.3	-27	0.9
CCCc1cc(=O)[nH]c(SCC(=O)C(C)(C)C)n1	3	28	4	0.8	24	0.7
O=C(O)CCC(=O)NNC(=O)CCCOc1ccc(Cl)cc1Cl	10	-21	0	1.2	-25	1.2
CCC(=O)N(Cc1cc2cc(OC)ccc2[nH]c1=O)c1cccc(C)c1	1	-10	4	1.1	-6	1.1
